Screening data (PubChem BioAssay)
Six1-Eya2 blk: qHTS Assay for Inhibitors of the Six1/Eya2 Interaction | AlphaScreen GST-Six1/His-Eya2 binding, biochemical; hits give low values | Homeobox protein SIX1 (Homo sapiens) + Protein phosphatase EYA2 (Homo sapiens), … | 360,000 tested, 0.56% active | activity change, % (no concentration beside the values); in the data active = activity change below about -65%; inconclusive = mostly about -30% to -63%
Target sequence (O00167 whole entry, looked up): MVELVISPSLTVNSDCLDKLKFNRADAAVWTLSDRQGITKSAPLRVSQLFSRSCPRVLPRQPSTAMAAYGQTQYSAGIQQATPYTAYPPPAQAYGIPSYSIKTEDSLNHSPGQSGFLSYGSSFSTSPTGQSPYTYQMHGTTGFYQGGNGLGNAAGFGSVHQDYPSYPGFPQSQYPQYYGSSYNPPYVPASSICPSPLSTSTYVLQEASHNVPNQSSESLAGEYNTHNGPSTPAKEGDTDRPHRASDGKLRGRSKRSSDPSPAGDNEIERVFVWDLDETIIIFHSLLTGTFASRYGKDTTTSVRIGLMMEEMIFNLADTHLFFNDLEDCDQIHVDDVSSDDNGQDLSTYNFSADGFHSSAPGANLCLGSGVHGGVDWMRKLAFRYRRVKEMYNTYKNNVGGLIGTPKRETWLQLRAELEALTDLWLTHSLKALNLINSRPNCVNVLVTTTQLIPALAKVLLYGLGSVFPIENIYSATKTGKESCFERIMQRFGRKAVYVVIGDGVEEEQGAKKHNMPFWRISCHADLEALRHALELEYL
Target sequence (Q15475 whole entry, looked up): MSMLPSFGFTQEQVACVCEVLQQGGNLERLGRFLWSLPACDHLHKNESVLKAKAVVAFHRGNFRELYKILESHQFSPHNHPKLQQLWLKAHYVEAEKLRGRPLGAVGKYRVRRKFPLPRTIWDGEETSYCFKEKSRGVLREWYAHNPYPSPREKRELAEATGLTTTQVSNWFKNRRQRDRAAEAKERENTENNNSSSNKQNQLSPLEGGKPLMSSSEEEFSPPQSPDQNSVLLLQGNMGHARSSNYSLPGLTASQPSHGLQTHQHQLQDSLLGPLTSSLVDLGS
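AlphaScreen with GST-Six1 and His-Eya2 (5X mix: 250 nM and 500 nM), glutathione donor and nickel acceptor beads; buffer 50 mM Tris pH 8.0, 300 mM NaCl, 1 mM TCEP; 1 h at 37 C in the dark.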
CtBP-E1A inh: qHTS Assay for Inhibitors of the CtBP/E1A Interaction | 340,000 tested, 0.49% active | activity change, % (no concentration beside the values) | CtBP / adenovirus E1A interaction (AlphaScreen) | AlphaScreen GST-E1A/His-CtBP binding, 1536-well; hits give low values; in the data active = activity change below about -65%; inconclusive = mostly about -30% to -63%
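Steps: dispense buffer (Tris pH 8.0, NaCl 300 mM, TCEP 1 mM, BSA, Tween 20); add 5X protein mix (GST-E1A, His-CtBP, 125 nM each); pin 23 nL compound; 2 h at 37 °C, dark; add 5X beads (50 ug/mL); 1 h; read.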
IL1B secr inh: qHTS for Inhibitors of Inflammasome Signaling: IL-1-beta AlphaLISA Primary Screen; AID 743279, 2014; THP-1 LPS/ATP IL-1B secretion, AlphaLISA, 16 h; hits give low values; activity change, % at 57.5 µM; 360,000 tested, 4.7% active; in the data active = activity change below about -50%; inconclusive = mostly about -30% to -49%
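Secreted IL-1B measured by AlphaLISA bead assay after 16 h compound exposure of THP-1 cells; compounds (final up to 57.5 uM) added 1 h before LPS (250 ng/mL) and ATP (1.25 mM) stimulation; lower signal means less secretion.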
DT40 TDP1 no CPT: qHTS for Inhibitors of human tyrosyl-DNA phosphodiesterase 1 (TDP1): qHTS in cells in absence of CPT; DT40 Tdp1-/- hTDP1 cells, no CPT, ATP luminescence, 48 h; Potency, µM (highest dose often 46.2 µM), for the others: top-dose activity change, negative = growth inhibition, hits mostly inhibitors; 420,000 tested, 15% active; AID 686978, 2013; also: potency is read from the fitted curve at half-maximal effect; nearly all actives have a fitted effect of over 55% in size
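Compound effects on proliferation are scored in DT40 Tdp1-/-;hTDP1 cells in the absence of CPT. ATP levels (CellTiter-Glo luminescence) are recorded after a ≥48 hr, 37 °C incubation.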
DT40 TDP1 CPT: qHTS for Inhibitors of human tyrosyl-DNA phosphodiesterase 1 (TDP1): qHTS in cells in presence of CPT | chicken DT40 Tdp1-/-;hTDP1 cells + 20 nM CPT, ATP luminescence, 48 h | Potency, µM (top dose mostly 46.2 µM), inactives show at the top dose activity change, negative = growth inhibition, most hits filed as inhibitors | 420,000 tested, 12% active; also: potency is read from the fitted curve at half-maximal effect; nearly all actives have a fitted effect of over 55% in size
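Chicken DT40 Tdp1-/- cells stably complemented with human TDP1 were seeded at 400 cells/well in medium containing 20 nM camptothecin, exposed to pin-transferred compounds, and grown at 37 °C for at least 48 hr. Viability was read as ATP luminescence.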
TDP1 inh: qHTS Assay for Inhibitors of Tyrosyl-DNA Phosphodiesterase (TDP1); recombinant TDP1, AlphaScreen DNA substrate cleavage; Potency, µM (series often up to 130 µM), for inactives: top-dose activity change, negative = inhibition, actives largely listed as inhibitors; 350,000 tested, 0.28% active; also: potency is read from the fitted curve at half-maximal effect; nearly all actives have a fitted effect of over 40% in size
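E. coli-derived human Tdp1, 1 nM final. Cpd preinc 15 min RT; substrate 15 nM final, 5 min RT; AS bead mix 10 ug/ml final, 10 min RT. Signal loss = tyrosine-FITC cleavage. No-enzyme wells = max signal.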
* hit, by the source's call; i = inactive; u = inconclusive; x = no result shown; ! = not confirmed by another sample. A selection: hits, their analogues and other compounds. The true share with any hit is near 18%. Unless noted, calls follow the shape of the dose curve; as a rule, active = well fitted curve in the direction sought with a large enough effect; inconclusive = small, poorly fitted or top-dose-only effect, or another doubt; inactive = no such curve, though single readings can be large; an effect the other way counts as inactive or inconclusive. % is scaled to controls: 0 for no effect and ±100 for the full control effect.

SMILES	Six1-Eya2 blk	CtBP-E1A inh	IL1B secr inh	DT40 TDP1 no CPT	DT40 TDP1 CPT	TDP1 inh
Cc1cc(C(=O)Nc2ccc(S(=O)(=O)N3CCOCC3)cc2)c(C)o1	-10	-2	16	u	-17%	1%
CN(C)c1ccc(C=Nc2ccccc2)cc1	-3	-5	-14	-6%	25%	3%
CC(=O)c1sc(NC(=O)c2ccccc2F)nc1C	3	7	-1	u	-13%	0%
COC(=O)c1ccc(OC(=O)CS(=O)c2ccccc2[N+](=O)[O-])cc1 (centres undefined)	-10	6	-1	26µM*	u	x
Cc1cc(C(=O)NCC(C)C)c2ccccc2n1	1	7	20	-9%	-3%	2%
Cc1cc(C)nc(-n2nc(C)c3c(C)c(C)c(C)nc32)n1	x	x	x	x	x	0%
CC(=O)NCCNC(=O)C1(C)Cc2c(-c3cccc(NC(C)=O)c3)ccnc2O1 (centres undefined)	10	4	52	12%	8%	x
CCN(CC(=O)NCc1cccs1)C(=O)c1ccc(-c2cccc(C(F)(F)F)c2)o1	-3	0	-80*	u	u	-3%
CCOC(=O)N1CCC(NC(=O)c2cc3c(-c4cccc(OC)c4)nn(C)c3s2)CC1	-20	u	0	u	23µM*	3%
COc1ccc(NC(=O)C(=O)N/N=C\c2ccc(CNC(=O)C(=O)Nc3ccc(C)c(C)c3)o2)c(OC)c1	-1	4	28	9.2µM*	5.2µM*	x
O=C(CC[C@H]1O[C@@H](n2cnc3c(NC(=O)c4ccccc4)ncnc32)[C@H](O)[C@@H]1O)NCC1CCCO1 (some centres undefined)	6	-17	-9	-17%	8%	x
CC/C=C\C/C=C\C/C=C\CCCCCCCC(=O)O	-7	0	-9	3%	4%	5µM*!
O=C(Nc1ccc(Cl)cc1)c1ccc2nsnc2c1	3	3	16	u	u	5%
CN(C)c1ccc(N=Cc2ccco2)cc1	u	u	1	5.2µM*	8.2µM*	1%
Cc1c(C(=O)OCc2nnc(-c3ccccc3)o2)oc2ccccc12	3	x	-11	-14%	-4%	-5%
CC1(C)CC(=O)c2c(oc3c(Cl)cc(NS(=O)(=O)c4ccc(Br)cc4)cc23)C1	x	x	x	-22%	3%	x
CCOC(=O)C1=C(CC)OC(N)=C(C#N)C1c1ccc(OC)cc1OC (centres undefined)	-1	-1	2	u	-27%	0%
O=C1CC(c2ccc(F)cc2)c2c(n3c(nc4ccccc43)[nH]c2=O)N1 (centres undefined)	x	x	x	1%	4%	6%
COc1cccc(NC(=O)CSc2nc3c(c(=O)n2C)SC(C)C3)c1 (centres undefined)	-11	0	16	u	u	3%
COc1cccc(NC(=O)N2CCc3nc(Nc4cc(Cl)cc(Cl)c4)ncc3C2)c1	-5	-8	-54*	23µM*	u	x
CCN(CC)c1ccc(NC(=O)CSc2nnc3nc(C)cc(C)n23)cc1	-7	-8	-10	u	1%	-6%
CCn1c2ccccc2c2nnc(SCCN3CCCCC3)nc21	-10	-2	u	u	26µM*	4%
CCCCNC(=O)c1ccc(CS(=O)(=O)c2ccc(OC)cc2)o1	2	8	-18	-25%	u	3%
Cc1ccc(C(=O)Nc2nc(-c3ccc4c(c3)OCCO4)cs2)o1	-11	-8	-22	u	u	x
CS(=O)(=O)N1CCCCC1c1cc(C(=O)Nc2cccc3c2CCCC3)no1 (centres undefined)	1	1	-6	9.2µM*	15µM*	x
SMILES	Six1-Eya2 blk	CtBP-E1A inh	IL1B secr inh	DT40 TDP1 no CPT	DT40 TDP1 CPT	TDP1 inh
O=C(CSc1nc2ccccc2n1Cc1ccc(F)c(Cl)c1)N1CCN(c2ccc(F)cc2)CC1	x	x	x	9.2µM*	18µM*	0%
CCc1nc(Sc2nc(C)cc(C)n2)c2oc3ccccc3c2n1	-11	-1	-9	21µM*	u	0%
Cc1cccc(Nc2nc(N)nc(CN3CCN(c4ccc(F)cc4)CC3)n2)c1	-25	u	u	16µM*	18µM*	6%
COc1cccc(NS(=O)(=O)c2ccc(-n3cccn3)cc2)c1	2	0	-16	5.8µM*	u	1%
CCOC(=O)C1=C[C@@H](C(C)(C)C)N(S(=O)(=O)c2ccc(C)cc2)[C@H]1c1ccccc1Cl	-5	-1	80	u	u	x
CN(C)C1=NC[C@H](Cc2ccccc2)N1CC1CCC(C(C)(C)C)CC1 (some centres undefined)	-2	1	-26	13µM*	21µM*	x
COc1ccc(OC)c(C(=O)Cn2nnc(-c3ccc(N4CCOCC4)cc3)n2)c1	8	10	-16	1%	-8%	x
CC1OC(CC(=O)O)CC2=C1C(=O)c1c(O)cccc1C2=O (centres undefined)	-89*	1	-98*	0.065µM*	0.1µM*	x
Cc1ccc(N2CCN(C(=O)c3cccn4c(=O)c5ccc(Cl)cc5nc34)CC2C)cc1 (centres undefined)	x	x	x	2%	-27%	6%
Cc1ccc(C)c(N2CCN(c3ncccc3[N+](=O)[O-])CC2)c1	-27	u	-51*	-26%	17%	x
COc1ccccc1N1CCN(C(=O)c2ccccc2SCC(=O)NCc2ccco2)CC1	6	-7	-1	u	u	1%
O=C(O)COCC(=O)Nc1ccc(-n2nc(C(F)(F)F)cc2-c2cccs2)cc1	33	2	-25	0%	11%	3%
CC(=O)NC1(C)CCC2CC1C(C)=NC2(C)C (centres undefined)	1	13	30	4%	3%	x
Cc1ccc(-c2cc(C(=O)N(C)CC(=O)Nc3ccccc3Br)c3ccccc3n2)o1	3	-1	u	u	16µM*	1%
